test system: RIOK2; settings: concentration: 1 μM,replicates: in singlicate; n = 1
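Note: KINOMEscan kinase panel screen.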

Compound | %Inh
COC(=O)c1cccc(NC(=O)NC2CCN(c3ccnc(Nc4cc(OC)c(OC)c(OC)c4)n3)C2)c1 (stereo not shown) [GSK1379767] | 0%
Cc1n[nH]c2cc(Nc3ccnc(Nc4cccc(CN5CCOCC5)c4)n3)ccc12 [GW682569] | 84%
O=C(Nc1cccc(C(F)(F)F)c1)c1cccc(Oc2ccc3nccn3n2)c1 | 0%
C[C@@H]1CNc2c(sc3ccc4nc(-c5ccc(O)cc5)ccc4c23)C(=O)N1 | 18%
O=C(Nc1n[nH]c2cc(-c3ccco3)ccc12)C1CC1 [SB-737447] | 10%
Cn1cc(-c2cccc3c(N)c(C(N)=O)nnc23)cn1 | 52%
OCCn1cc(-c2cnc3nnn(Cc4ccc5ncccc5c4)c3n2)cn1 | 0%
Cl.c1ccc(Oc2ccc(Nc3ccnc4cc(-c5ccc(CN6CCNCC6)o5)ccc34)cc2)nc1 [GW567142] | 0%
CS(=O)c1ccc(-c2coc3ccc(-c4n[nH]c(=O)o4)cc23)cc1 (stereo not shown) | 37%
CS(=O)(=O)Nc1ccc(-c2ccnc3[nH]ccc23)cc1 [GSK993273] | 67%
COC(=O)Nc1nc2cc(Oc3ccc(NC(=O)Nc4cc(C(F)(F)F)ccc4Cl)cc3)ccc2[nH]1.Cl [GW697465] | 2%
O=C(Nc1ccc(Oc2ccc3nc(NC(=O)C4CC4)cn3n2)c(F)c1)c1cccn(-c2ccccc2)c1=O | 0%
CCNCC(Cc1ccccc1)NC(=O)c1cc(Br)c(-c2ccnc3[nH]ccc23)s1.Cl.Cl (stereo not shown) [GSK1383280] | 61%

Reference: article PMC5540273 (PLoS ONE, 2017)
